Experimental data taken from PubChem BioAssay (NCATS).
Inconclusive results are not listed. Active and inactive are the calls of the source. Unless noted, the call rests on the fitted dose curve; in most records, active means well fitted curve in either direction with a large enough effect (not every such curve was filed as active); inconclusive means small, poorly fitted or top-dose-only effect, or another doubt; inactive means flat fitted curve, though single readings scatter.

molecular target: Mitogen-activated protein kinase 10 (Mus musculus) (UniProt Q61831); assay: JNK3 AlphaScreen Assay (AID 530); details: JNK3 lysate, c-Jun phosphorylation; series mostly up to 57.1 µM;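 further: kinase came from lysate of stimulated human HepG2 cells; signal reports phosphorylation of biotinylated GST-cJun 1-79 at Ser73 with 10 µM ATP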
How it was run: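 Pre-activated (IL-1β/TNFα) JNK3 in HepG2 lysates phosphorylates biotin-GST-cJun(1-79), 10 uM ATP; anti-phospho-cJun(Ser73) AlphaScreen read at room temperature, pH 7.6 Tris buffer. Compounds pre-incubated 15 min as titrations.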

Potency, inactive:
COCCNc1ncnc2ccc(-c3ccccc3OC)cc12, O=c1c(-c2cccc(F)c2)nc2cncnc2n1Cc1ccc(F)cc1, CS(=O)(=O)Nc1cccc(-c2nc(Nc3ccncc3)c3ccccc3n2)c1, O=c1c(CCc2ccccc2)nc2cnc(N3CCNCC3)nc2n1Cc1cccs1, COc1ccccc1-c1nc(Nc2ccncc2)c2ccccc2n1, COc1ccc(Oc2ncc3nc(-c4ccc(F)cc4)c(=O)n(C[C@H]4CCCO4)c3n2)cc1, COc1ncc2nc(-c3ccccc3)c(=O)n(CCc3ccccc3)c2n1, CN(C)c1ccc(-c2cncnc2NCCN2CCOCC2)cc1, COc1ccc(-c2nc3cnc(N4CCN(C)CC4)nc3n(CCc3ccccc3)c2=O)cc1, COc1ccccc1CNc1cc(-c2cccnc2)ncn1, CCNc1ncc2nc(CCc3ccccc3)c(=O)n(Cc3cccc(OC)c3)c2n1, CN(Cc1ccco1)c1ncnc2ccc(-c3cccc(NS(C)(=O)=O)c3)cc12, CN1CCN(c2ncnc3ccc(-c4cccc(C#N)c4)cc23)CC1, COc1cccc(Nc2ncc3ncc(=O)n(Cc4ccc(F)cc4)c3n2)c1, COc1ccccc1CNc1ccnc(-c2cccc(NS(C)(=O)=O)c2)n1, COc1cccc(-c2ccc3ncnc(N4CCNCC4)c3c2)c1, N#CCCn1c(=O)c(-c2ccc(Cl)cc2)nc2cnc(N3CCOCC3)nc21, CCNc1ncc2nc(-c3ccc(OC)cc3)c(=O)n(C)c2n1, O=c1c(CCc2ccccc2)nc2cnc(Nc3ccccc3)nc2n1C[C@H]1CCCO1, CN(C)c1ccc(-c2cc(N(C)Cc3ccco3)ncn2)cc1, COc1ccccc1CNc1ccnc(-c2cccnc2)n1, CN(C)c1ncnc2ccc(-c3cccc(NS(C)(=O)=O)c3)cc12, CN1CCN(c2ncnc3ccc(-c4ccccc4C(F)(F)F)cc23)CC1, COc1ccc2[nH]cc(CCNc3ncncc3-c3ccccc3OC)c2c1, COCCn1c(=O)c(-c2ccccc2)nc2cnc(Oc3cccc(Cl)c3)nc21, COc1ccc(Oc2ncc3nc(-c4cc(F)cc(F)c4)c(=O)n(C4CC4)c3n2)cc1, COc1ccccc1-c1ccc2ncnc(N3CCNCC3)c2c1, Cn1c(=O)c(-c2ccc(Cl)cc2)nc2cncnc21, COc1ccccc1-c1nccc(NCc2cccs2)n1, CCNc1ncc2nc(CCc3ccccc3)c(=O)n(CCC#N)c2n1, COc1ccc2[nH]cc(CCNc3cc(-c4cccc(C#N)c4)ncn3)c2c1, COc1ccccc1-c1ccc2ncnc(N3CCOCC3)c2c1, COc1ccccc1CNc1cc(-c2ccccc2CN(C)C)ncn1

molecular target: 3',5'-cyclic-AMP phosphodiesterase 4B (Homo sapiens) (UniProt Q07343); assay: qHTS Assay for Inhibitors of PDE-IV (AID 607; active means well fitted activation curve with a large enough effect in the main read-out, with a control signal flat, not every such curve was filed as active); details: HEK293 ACTOne CNG channel cells, membrane potential fluorescence; series mostly up to 22.9 µM
How it was run: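 The readout is membrane depolarisation from a cAMP-sensing CNG channel, detected with a potential dye at ex 535/em 590. Cells were HEK293-derived (endogenous PDE-IV) at 1000 cells/well, titrated up to 22.9 uM final.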

Sequence of 3',5'-cyclic-AMP phosphodiesterase 4B (Homo sapiens) (Q07343 whole entry, looked up): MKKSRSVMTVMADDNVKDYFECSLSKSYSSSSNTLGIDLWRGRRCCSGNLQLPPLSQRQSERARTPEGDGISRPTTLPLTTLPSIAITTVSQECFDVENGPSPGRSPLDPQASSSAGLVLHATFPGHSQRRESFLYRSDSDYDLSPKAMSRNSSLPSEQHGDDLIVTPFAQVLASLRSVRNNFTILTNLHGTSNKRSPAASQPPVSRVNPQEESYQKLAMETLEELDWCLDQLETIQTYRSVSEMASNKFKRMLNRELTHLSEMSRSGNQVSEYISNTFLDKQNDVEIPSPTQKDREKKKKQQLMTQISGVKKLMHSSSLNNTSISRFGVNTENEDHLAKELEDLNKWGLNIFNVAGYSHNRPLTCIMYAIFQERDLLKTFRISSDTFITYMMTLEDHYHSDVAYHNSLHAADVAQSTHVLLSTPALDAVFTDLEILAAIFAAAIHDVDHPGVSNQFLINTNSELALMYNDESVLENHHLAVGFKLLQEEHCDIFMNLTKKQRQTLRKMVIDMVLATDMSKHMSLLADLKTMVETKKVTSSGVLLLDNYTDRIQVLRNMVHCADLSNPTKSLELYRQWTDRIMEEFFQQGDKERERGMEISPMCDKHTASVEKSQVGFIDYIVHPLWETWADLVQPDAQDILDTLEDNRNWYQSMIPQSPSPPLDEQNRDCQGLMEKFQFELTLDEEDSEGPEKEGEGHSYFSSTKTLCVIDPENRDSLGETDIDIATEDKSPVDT

Potency, inactive:
COCCNc1ncnc2ccc(-c3ccccc3OC)cc12, O=c1c(-c2cccc(F)c2)nc2cncnc2n1Cc1ccc(F)cc1, O=c1c(CCc2ccccc2)nc2cnc(N3CCNCC3)nc2n1Cc1cccs1, COc1ccc(Oc2ncc3nc(-c4ccc(F)cc4)c(=O)n(C[C@H]4CCCO4)c3n2)cc1, COCCn1c(=O)c(CCc2ccccc2)nc2cnc(Oc3ccccc3)nc21, CN(C)c1ccc(-c2cncnc2NCCN2CCOCC2)cc1, COc1ccc(-c2nc3cnc(N4CCN(C)CC4)nc3n(CCc3ccccc3)c2=O)cc1, COc1ccccc1CNc1cc(-c2cccnc2)ncn1, COc1ccccc1CNc1ccnc(-c2cccc(NS(C)(=O)=O)c2)n1, N#CCCn1c(=O)c(-c2ccc(Cl)cc2)nc2cnc(N3CCOCC3)nc21, CN(C)c1ccc(-c2cc(N(C)Cc3ccco3)ncn2)cc1, COc1ccccc1CNc1ccnc(-c2cccnc2)n1, CN(C)c1ncnc2ccc(-c3cccc(NS(C)(=O)=O)c3)cc12, CN1CCN(c2ncnc3ccc(-c4ccccc4C(F)(F)F)cc23)CC1, COc1ccc2[nH]cc(CCNc3ncncc3-c3ccccc3OC)c2c1, COCCn1c(=O)c(-c2ccccc2)nc2cnc(Oc3cccc(Cl)c3)nc21, Cc1cnc(CNc2ncnc3ccc(-c4ccc(N(C)C)cc4)cc23)cn1, COc1ccc(Oc2ncc3nc(-c4cc(F)cc(F)c4)c(=O)n(C4CC4)c3n2)cc1, COc1ccccc1-c1ccc2ncnc(N3CCNCC3)c2c1, Cn1c(=O)c(-c2ccc(Cl)cc2)nc2cncnc21, COc1ccc2[nH]cc(CCNc3cc(-c4cccc(C#N)c4)ncn3)c2c1, Cc1cnc(CNc2ncnc3ccc(-c4ccccc4C)cc23)cn1
